The whole screen tested about 5,500 compounds, of which about 2,000 (36%) were called active. Roughly 18% stayed inconclusive and do not appear here. No stated cut-off is given here; in the data, active means normalized growth mostly below about 0.91 (no sharp cut-off); inconclusive means no clear call, values can overlap the other calls; inactive means mostly above about 0.92. Some of the results follow.
Assay: chemical genetic growth profiling, strain panel (AID 1159580);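 further: tested at 20 µM; growth read once vehicle control cultures reached saturation at 30 °C; 1 = growth at the plate median or of vehicle wells; lower values mean less growth of the strain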
Conditions: growth OD

Measured: normalized growth

CCCCOc1ccc(CC(=O)NO)cc1
inactive: S. cerevisiae deletion strains, locus YJR043C, strain POL32, hits give low values 0.968 | S. cerevisiae deletion strains, locus YJR066W, strain TOR1, hits give low values 0.976 | S. cerevisiae deletion strains, locus YJR075W, strain HOC1, hits give low values 0.977 | S. cerevisiae deletion strains, locus YKL009W, strain mrt4, hits give low values 1.01 | S. cerevisiae deletion strains, locus YKL068W, hits give low values 0.999 | S. cerevisiae deletion strains, locus YKL085W, strain MDH1 (second series), hits give low values 0.998 | S. cerevisiae deletion strains, locus YKL085W, strain MDH1, hits give low values 0.998 | S. cerevisiae deletion strains, locus YKL160W, strain elf1, hits give low values 0.984 | S. cerevisiae deletion strains, locus YKL190W, strain CNB1, hits give low values 0.994 | S. cerevisiae deletion strains, locus YKR026C, strain gcn3, hits give low values 0.991 | S. cerevisiae deletion strains, locus YKR091W, strain srl3, hits give low values 0.996 | S. cerevisiae deletion strains, locus YLL001W, strain dnm1, hits give low values 0.986 | S. cerevisiae deletion strains, locus YLL026W, hits give low values 0.981 | S. cerevisiae deletion strains, locus YLL041C, strain sdh2, hits give low values 0.985 | S. cerevisiae deletion strains, locus YLR027C, strain aat2, hits give low values 0.97 | S. cerevisiae deletion strains, locus YLR039C, strain RIC1, hits give low values 0.731 | S. cerevisiae deletion strains, locus YLR058C, strain SHM2, hits give low values 1 | S. cerevisiae deletion strains, locus YLR102C, strain apc9, hits give low values 1.01 | S. cerevisiae deletion strains, locus YLR113W, strain HOG1, hits give low values 0.963 | S. cerevisiae deletion strains, locus YLR221C, strain rsa3, hits give low values 0.963 | S. cerevisiae deletion strains, locus YLR258W, strain gsy2, hits give low values 0.984 | S. cerevisiae deletion strains, locus YLR262C, strain YPT6, hits give low values 0.738 | S. cerevisiae deletion strains, locus YLR268W, strain sec22, hits give low values 0.983 | S. cerevisiae deletion strains, locus YLR320W, strain mms22, hits give low values 0.958 | S. cerevisiae deletion strains, locus YLR330W, strain CHS5, hits give low values 0.988 | S. cerevisiae deletion strains, locus YLR342W, strain FKS1 (second series), hits give low values 1.01 | S. cerevisiae deletion strains, locus YLR342W, strain FKS1, hits give low values 1.01 | S. cerevisiae deletion strains, locus YLR357W, strain rsc2, hits give low values 1 | S. cerevisiae deletion strains, locus YLR370C, strain arc18, hits give low values 0.989 | S. cerevisiae deletion strains, locus YLR371W, strain rom2, hits give low values 0.999 | S. cerevisiae deletion strains, locus YLR384C, strain iki3, hits give low values 0.991 | S. cerevisiae deletion strains, locus YLR418C, strain cdc73, hits give low values 0.921 | S. cerevisiae deletion strains, locus YML016C, strain PPZ1, hits give low values 1 | S. cerevisiae deletion strains, locus YML032C, strain rad52, hits give low values 0.997 | S. cerevisiae deletion strains, locus YML120C, strain ndi1, hits give low values 0.991 | S. cerevisiae deletion strains, locus YML124C, strain tub3, hits give low values 1 | S. cerevisiae deletion strains, locus YMR058W, strain fet3, hits give low values 0.969 | S. cerevisiae deletion strains, locus YMR078C, strain ctf18, hits give low values 1 | S. cerevisiae deletion strains, locus YMR125W, strain sto1, hits give low values 0.997 | S. cerevisiae deletion strains, locus YMR129W, hits give low values 0.996 | S. cerevisiae deletion strains, locus YMR205C, strain PFK2, hits give low values 0.984 | S. cerevisiae deletion strains, locus YMR223W, strain ubp8, hits give low values 1 | S. cerevisiae deletion strains, locus YMR231W, strain pep5, hits give low values 1 | S. cerevisiae deletion strains, locus YMR307W, strain GAS1, hits give low values 0.998 | S. cerevisiae deletion strains, locus YNL067W, strain RPL9B, hits give low values 0.976 | S. cerevisiae deletion strains, locus YNL071W, strain lat1, hits give low values 0.992 | S. cerevisiae deletion strains, locus YNL183C, strain NPR1, hits give low values 0.97 | S. cerevisiae deletion strains, locus YNL209W, strain ssb2, hits give low values 1.01 | S. cerevisiae deletion strains, locus YNL233W, strain BNI4, hits give low values 0.966 | S. cerevisiae deletion strains, locus YNL248C, strain rpa49, hits give low values 0.968 | S. cerevisiae deletion strains, locus YNL250W, strain rad50, hits give low values 1 | S. cerevisiae deletion strains, locus YNL271C, strain bni1, hits give low values 1.01 | S. cerevisiae deletion strains, locus YNL298W, strain CLA4, hits give low values 1.01 | S. cerevisiae deletion strains, locus YNL307C, strain MCK1, hits give low values 0.999 | S. cerevisiae deletion strains, locus YNL322C, strain KRE1 (second series), hits give low values 0.997 | S. cerevisiae deletion strains, locus YNR049C, strain mso1, hits give low values 0.995 | S. cerevisiae deletion strains, locus YNR052C, strain pop2, hits give low values 1.01 | S. cerevisiae deletion strains, locus YOL006C, strain TOP1, hits give low values 0.887 | S. cerevisiae deletion strains, locus YOL012C, strain htz1 1.47 | S. cerevisiae deletion strains, locus YOL147C, strain pex11, hits give low values 1 | S. cerevisiae deletion strains, locus YOR001W, strain rrp6, hits give low values 1.01 | S. cerevisiae deletion strains, locus YOR061W, strain CKA2, hits give low values 0.985 | S. cerevisiae deletion strains, locus YOR069W, strain VPS5, hits give low values 0.997 | S. cerevisiae deletion strains, locus YOR070C, strain gyp1, hits give low values 0.999 | S. cerevisiae deletion strains, locus YOR080W, strain dia2, hits give low values 0.995 | S. cerevisiae deletion strains, locus YOR083W, strain WHI5, hits give low values 0.982 | S. cerevisiae deletion strains, locus YOR106W, strain vam3, hits give low values 0.971 | S. cerevisiae deletion strains, locus YOR136W, strain idh2, hits give low values 1.01 | S. cerevisiae deletion strains, locus YOR144C, strain elg1, hits give low values 1 | S. cerevisiae deletion strains, locus YOR184W, strain ser1, hits give low values 0.999 | S. cerevisiae deletion strains, locus YOR231W, strain MKK1, hits give low values 1 | S. cerevisiae deletion strains, locus YOR265W, strain rbl2, hits give low values 0.997 | S. cerevisiae deletion strains, locus YOR270C, strain vph1, hits give low values 0.989 | S. cerevisiae deletion strains, locus YOR290C, strain snf2, hits give low values 0.989 | S. cerevisiae deletion strains, locus YOR316C, strain cot1, hits give low values 1.01 | S. cerevisiae deletion strains, locus YPL051W, strain arl3, hits give low values 0.961 | S. cerevisiae deletion strains, locus YPL078C, strain atp4, hits give low values 1 | S. cerevisiae deletion strains, locus YPL106C, strain sse1, hits give low values 1.08 | S. cerevisiae deletion strains, locus YPL240C, strain hsp82, hits give low values 1 | S. cerevisiae deletion strains, locus YPL241C, strain CIN2, hits give low values 0.994 | S. cerevisiae deletion strains, locus YPL256C, strain CLN2, hits give low values 1.02 | S. cerevisiae deletion strains, locus YPR119W, strain clb2, hits give low values 1.01 | S. cerevisiae deletion strains, locus YPR141C, strain kar3, hits give low values 1 | S. cerevisiae deletion strains, locus YPR163C, strain tif3, hits give low values 1.01 | S. cerevisiae deletion strains, locus YPR167C, strain met16, hits give low values 1.01 | S. cerevisiae deletion strains, strain wtn01, hits give low values 0.988 | S. cerevisiae strains, strain wild type, hits give low values 0.992
active: S. cerevisiae deletion strains, locus YKR001C, strain vps1, hits give low values 0.831 | S. cerevisiae deletion strains, locus YLR262C, strain YPT6 (second series), hits give low values 0.847

— PubChem BioAssay AID1159580 (chemical genetic matrix, 2015)
